According to PubChem BioAssay (NCI):
Compounds without any hit were thinned out: in the full panel of roughly 79,000, 15% have a hit. A number with no mark means an inactive call. Activity calls are given as the source filed them. Rule as the data show it: active = growth inhibition above about 70%; inactive = the rest.

Assays:
[1] = NCI Yeast Anticancer Drug Screen. Data for the rad50 strain (AID 155);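 also: 0% = growth of vehicle-only cultures of the same strain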; conditions: S. cerevisiae rad50 strain growth inhibition, stronger effect = higher value
In short: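 Yeast carrying a defined DNA repair defect were exposed to test compounds, and growth was compared with vehicle-treated controls to give percent inhibition.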

[2] = NCI Yeast Anticancer Drug Screen. Data for the mec2-1 strain (AID 157); conditions: S. cerevisiae mec2-1 strain, stronger effect = higher value
In short: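 Cells of the genetically defined mec2-1 yeast strain are incubated with test compound. Inhibition of growth is calculated against vehicle-treated controls.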

[3] = NCI Yeast Anticancer Drug Screen. Data for the sgs1 mgt1 strain (AID 161);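 also: 0% = growth of cultures given vehicle only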; conditions: S. cerevisiae sgs1 mgt1 strain, stronger effect = higher value
In short: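 Mutant yeast exposed to compound; growth scored against vehicle-only wells.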

[4] = NCI Yeast Anticancer Drug Screen. Data for the cln2 rad14 strain (AID 165);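 also: 0% = growth equal to vehicle treated cultures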; conditions: S. cerevisiae cln2 rad14 strain, stronger effect = higher value
In short: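 The screen exposed genetically defined yeast (cln2 rad14) to test compounds and scored growth inhibition relative to vehicle-treated controls.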

[5] = NCI Yeast Anticancer Drug Screen. Data for the bub3 strain (AID 167); conditions: S. cerevisiae bub3 mutant strain, stronger effect = higher value
In short: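 Compounds were applied to a genetically altered yeast strain carrying a cell-cycle control defect. Growth inhibition was scored against vehicle-treated controls.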

[6] = NCI Yeast Anticancer Drug Screen. Data for the mlh1 rad18 strain (AID 175); conditions: S. cerevisiae mlh1 rad18 strain growth inhibition, stronger effect = higher value
In short: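 Compound-treated yeast growth, normalised to vehicle controls. Strain bears defined DNA repair mutations.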

[7] = at 5.0 µM (retest, dose inferred, filed as 0.5)
[8] = at 50.0 µM (retest, dose inferred, filed as 5.0)

Compound | growth inhibition [1, 7] | growth inhibition [1, 8] | growth inhibition ([1]; at 50.0 µM) | growth inhibition [2, 7] | growth inhibition [2, 8] | growth inhibition ([2]; at 50.0 µM) | growth inhibition [3, 7] | growth inhibition [3, 8] | growth inhibition ([3]; at 50.0 µM) | growth inhibition [4, 7] | growth inhibition [4, 8] | growth inhibition ([4]; at 50.0 µM) | growth inhibition [5, 7] | growth inhibition [5, 8] | growth inhibition ([5]; at 50.0 µM) | growth inhibition [6, 7] | growth inhibition [6, 8] | growth inhibition ([6]; at 50.0 µM)
O/N=C1/CCCC/C1=C/c1ccc(Cl)cc1 | -152% | -124% | 82.7% (active) | -48% | -53% | 53.4% | -63% | -23% | 74% (active) | -57% | -62% | 64.8% | -66% | -78% | 65.5% | -144% | -111% | 80% (active)
NC(=S)c1cccc(OCCCOc2ccccc2)c1 | 2% | 4% | 99.2% (active) | 0% | 14% | 99.6% (active) | 11% | 17% | 98.7% (active) | -8% | 1% | 98.2% (active) | 6% | 13% | 99.5% (active) | 4% | 30% | 99.3% (active)
C/C(=N\Nc1ccccn1)c1ccccn1 | 47% | 98% (active) | 98.8% (active) | 61% | 99% (active) | 98.7% (active) | 57% | 98% (active) | 99% (active) | 56% | 99% (active) | 97.3% (active) | 53% | 98% (active) | 49.9% | 60% | 98% (active) | 98.5% (active)
CC1(C)CCCC12C=NCC2 (stereo not drawn) | 2% | 16% | 17.8% | -2% | 18% | -1.15% | -1% | 11% | 31.9% | 1% | 1% | -3.95% | 2% | 10% | 43.1% | -28% | 27% | 22.9%
CC(C)C(=O)[O][Bi]([c]1ccccc1)[c]1ccccc1 | 13% | 92% (active) | 82% (active) | 7% | 78% (active) | 87.2% (active) | -32% | 93% (active) | 87.5% (active) | 9% | 90% (active) | 85.6% (active) | 11% | 93% (active) | 84.5% (active) | 15% | 88% (active) | 91% (active)
O=C(c1ccccc1)c1ccc(OCC2CO2)cc1 (stereo not drawn) | 10% | 77% (active) | 64.3% | -2% | 23% | 25% | 10% | 64% | 50.4% | -5% | 58% | 20.6% | -1% | 29% | 12.1% | 7% | 74% (active) | 71.9% (active)
